Compound activity (PubChem)
FBW7 activator = human FBW7 E3 ligase activation, primary screen. Q969H0. normalized activity (activation), % at 26.1 µM. hit rate 0.13% among 650,000. AlphaScreen FBW7–phospho-cyclin E peptide binding, activator screen; in the data active = normalized activity above about 1.9%;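 note: purified mutant Fbw7 with reduced substrate affinity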
MITF primary = inhibitors of human MITF. O75030. AlphaScreen MITF homodimerization, bead proximity signal. inhibition, % at 2.6 µM. hit rate 0.91% among 650,000; in the data active = inhibition above about 50%
TEAD-YAP inh = TEAD-YAP interaction inhibition; HEK-TIYL cells, TEAD-Gal4/YAP UAS-luciferase luminescence; inhibition, % at 9.12 µM; hit rate 1.4% among 640,000; in the data active = inhibition above about 32%
GPR151 activ = activates the human receptor GPR151; AID 1508602; hit rate 1% among 650,000; PathHunter beta-arrestin GPR151 cells, luminescence; Q8TDV0; activation, % at 11.2 µM; in the data active = activation above about 4.9%
Target sequence (Q8TDV0 whole entry, looked up): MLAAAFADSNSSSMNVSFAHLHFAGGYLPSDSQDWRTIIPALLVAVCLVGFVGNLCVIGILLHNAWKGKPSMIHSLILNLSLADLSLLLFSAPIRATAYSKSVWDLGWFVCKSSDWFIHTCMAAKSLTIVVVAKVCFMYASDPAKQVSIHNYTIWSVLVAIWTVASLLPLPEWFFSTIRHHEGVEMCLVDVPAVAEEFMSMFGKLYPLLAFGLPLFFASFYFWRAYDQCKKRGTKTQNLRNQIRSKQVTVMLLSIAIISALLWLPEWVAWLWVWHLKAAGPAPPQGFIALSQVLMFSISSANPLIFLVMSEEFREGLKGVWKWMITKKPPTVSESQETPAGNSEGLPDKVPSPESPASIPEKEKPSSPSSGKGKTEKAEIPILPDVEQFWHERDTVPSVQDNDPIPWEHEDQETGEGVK
MITF inh conf = confirmation of human MITF inhibitors; shares compounds with MITF primary; AlphaScreen MITF homodimerization, biotin/His-MITF beads; inhibition, % at 2.6 µM; hit rate 16% among 4,700; AID 1259372;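 active = inhibition above a cutoff derived from the DMSO control wells, cut at about 28% in these data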;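 note: inhibitors lower the bead chemiluminescence by keeping MITF from dimerizing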
AS interf DR = AlphaScreen optical interference, dose response counter-screen; shares compounds with MITF primary; AlphaScreen optical interference counterscreen, cell-free; IC50, µM; hit rate 6% among 480; call rule not given here
AS interf ctr = AlphaScreen optical interference, counter-screen; LysRS AlphaScreen counterscreen, signal interference, triplicate; AID 1259376; hit rate 7.6% among 4,700; shares compounds with MITF primary; inhibition, % at 2.6 µM;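 active = inhibition above a cutoff derived from the DMSO control wells, cut at about 30% in these data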
Large screens that a line does not name were inactive (follow-up assays come after a bar, where shown). An excerpt weighted towards active compounds, which were near 3.4% of everything screened.

COc1ccccc1N1CCN(Cc2cc([N+](=O)[O-])c(O)c3ncccc23)CC1	none
C#CC(CC)(CC)NC(=O)Nc1cccc(C(C)=O)c1	none
c1cc2c(cc1CN1CCN(Cc3ccc4c(c3)OCO4)CC1)OCO2	MITF primary 69.5 | MITF inh conf inactive | AS interf ctr inactive
COc1ccc(NC(=O)N2CCCC2)cc1OC	none
Nc1ccc(O)c(-c2nc3cc(N)ccc3o2)c1	none
c1ccc(CN2CCC(NCc3ccccn3)CC2)cc1	MITF primary 62 | MITF inh conf inactive | AS interf ctr inactive
COc1cc(OC)cc(C(=O)N(c2ccc(Cl)cc2)C2C=CS(=O)(=O)C2)c1 (configuration not stated)	none
CCOC(=O)C1CCCN(C2CC(=O)N(c3ccc(F)cc3)C2=O)C1 (configuration not stated)	none
COc1cccc(-c2ncc3ccccn23)c1	MITF primary 68.2 | MITF inh conf inactive | AS interf ctr 32.4
Cn1cnc(-c2ccnc(Nc3ccc(N4CCOCC4)cc3)c2)n1	none
COCCNCCOc1ccc(Cl)cc1C(C)(C)C	MITF primary 73.6 | MITF inh conf inactive | AS interf ctr inactive
Cc1ccc(C(C)(C)C)c(OCCN2CCN(C)CC2)c1	MITF primary 77.0 | MITF inh conf inactive | AS interf ctr inactive
COc1cccc(C(=O)N2CCN(Cc3ccc(Br)cc3)CC2)c1	MITF primary 61 | MITF inh conf inactive | AS interf ctr inactive
O=C(c1cccnc1)N1CCN(Cc2ccccc2F)CC1	MITF primary 56 | MITF inh conf inactive | AS interf ctr inactive
COc1cccc(CN2CCN(C(=O)c3ccco3)CC2)c1	MITF primary 55 | MITF inh conf inactive | AS interf ctr inactive
CN1CCN(c2ccnc3c(-c4ccc(CO)cc4)cnn23)CC1	none
CCc1ccc(C2CC(c3cc(OC)ccc3OC)n3ncnc3N2)cc1 (configuration not stated)	none
Brc1cccc(CN2CCN(Cc3ccco3)CC2)c1	MITF primary 81 | MITF inh conf inactive | AS interf ctr inactive
Cc1cccc(C)c1N1CCN(C(=O)c2cc3cc(Br)ccc3oc2=O)CC1	MITF primary 88.5 | MITF inh conf inactive | AS interf ctr inactive
O=C(C1CCN(Cc2ccccc2)CC1)N1CCN(C/C=C/c2ccccc2)CC1	MITF primary 60 | MITF inh conf inactive | AS interf ctr inactive
COc1cc(CN2CCN(C/C=C/c3ccccc3)CC2)cc(OC)c1OC	MITF primary 67 | MITF inh conf inactive | AS interf ctr inactive
CC(=O)c1ccc(NC(=O)CSc2nc(C)nc3sc(C)c(C)c23)cc1	none
O=C1NC(=O)N(c2ccc(F)cc2)C(=O)/C1=C/c1cccn1-c1ccc([N+](=O)[O-])cc1	none
COc1ccc(C2C3=C(CC(C)(C)CC3=O)OC3=C2C(=O)CC(C)(C)C3)cc1CN1C(=O)c2ccccc2C1=O	none
CC(C)NC(=O)/C(C#N)=C/c1ccc(-c2ccc([N+](=O)[O-])cc2Br)o1	MITF primary 72.6 | MITF inh conf 76.6 | AS interf DR inactive | AS interf ctr inactive
CC(C)OCCCN1C(=O)C2C(C(=O)Nc3ccc(Oc4ccccc4)cc3)C3C=CC2(O3)C1C(=O)NC1CCCCC1 (configuration not stated)	none
c1ccc(OCc2nnc3sc(-c4cccnc4)nn23)cc1	MITF primary 64 | MITF inh conf inactive | AS interf ctr inactive
O=C(c1ccncc1)N1CCN(Cc2ccco2)CC1	MITF primary 76 | MITF inh conf inactive | AS interf ctr inactive
COc1cccc(CN2CCN(C(=O)c3cccnc3)CC2)c1	MITF primary 70 | MITF inh conf inactive | AS interf ctr inactive
CCC(=O)N1c2ccccc2NC2=C(C(=O)CC(c3ccccc3)C2)C1c1ccco1 (configuration not stated)	none
Cc1nc(NCc2cccnc2)c2c(C)c(C)sc2n1	none
COc1ccc(C(=O)NCCN2CCOCC2)c(OC)c1	MITF primary 53 | MITF inh conf inactive | AS interf ctr inactive
COc1ccc(C(=O)CCNC(CO)C(=O)O)cc1 (configuration not stated)	none
CCOC(=O)C1CCN(C(=O)COc2ccc(S(=O)(=O)N3CCCCC3)cc2)CC1	none
CCCN1CCN(C(=O)C2CCCN(c3nc4ccc(OCC)cc4s3)C2)CC1 (configuration not stated)	MITF primary 62 | MITF inh conf inactive | AS interf ctr inactive
COc1ccc(CN2CCN(Cc3cccnc3)CC2)c(OC)c1OC	MITF primary 81 | MITF inh conf inactive | AS interf ctr inactive
Cn1cccc1CN1CCN(Cc2ccco2)CC1	MITF primary 69 | MITF inh conf inactive | AS interf ctr inactive
